# Bioassay records: PubChem, several laboratories
# tim10-1 inh – growth inhibitors of tim10-1 mutant yeast, primary screen, luminescence, uHTS; AID 463190, 2010; S. cerevisiae tim10-1 ts strain growth, BacTiter-Glo, 24 h; inhibition, % at 20 µM; 330,000 compounds, 2.2% hits;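 active = inhibition of at least 40%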;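 note: mutant grown at 25 °C; 0% = DMSO wells with yeast and 100% = wells holding no yeast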
# PfHsp90 set2 – growth inhibition of PfHsp90-expressing yeast, primary screen, antimalarial PfHsp90 inhibitor project, S. cerevisiae, BacTiter-Glo luminescence, single point, set 2. BacTiter-Glo ATP, 48 h; yeast lacking PDR1 and PDR3 efflux regulators. inhibition, % at 9.4 µM. 310,000 compounds, 0.32% hits. AID 504621, 2011;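 active = every replicate shows inhibition above about 80%, whatever the replicate mean, limit read from the data; inconclusive = mean inhibition reaches the set limit but some replicate falls short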;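 note: 0% = DMSO neutral controls and 100% = 20 µM radicicol positive controls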
# SKKanGAS inh – S. pyogenes SKKanGAS growth inhibitors in kanamycin, primary screen, streptokinase expression inhibitor project, SKKanGAS strain, BacTiter-Glo luminescence | 6 h | inhibition, % at 7.5 µM | 300,000 compounds, 1.3% hits;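 active = mean replicate score, as percent of positive control median, at least 50; inconclusive = mean below 50 but one replicate at or above 50; inactive = mean and every replicate below 50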;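 note: strain carries kanamycin resistance gene driven by streptokinase promoter and grows in 40 µg/ml kanamycin; loss of luminescence reflects streptokinase promoter inhibition or plain growth inhibition; 0% = median of DMSO wells and 100% = positive control at its reference dose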
# Calb FLC – C. albicans growth inhibition with fluconazole, primary screen, CaCi-2 strain, Alamar Blue fluorescence. growth inhibition, % (concentration not given with the values). 300,000 compounds, 0.57% hits. C. albicans CaCi-2 (fluconazole-resistant clinical isolate) + fluconazole, 48 h;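 active = growth inhibition above about 58% in most replicates, limit read from the data, passing the limit was not always enough; inconclusive = exactly half the replicates above a set limit; inactive = most replicates below a set limit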;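 note: all wells also contain fluconazole at 8 µg/ml as a sub-toxic cotreatment; 0% = median of DMSO wells and 100% = median of geldanamycin control wells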
# tim23-1 inh – growth inhibitors of tim23-1 mutant yeast, primary screen, luminescence, uHTS; S. cerevisiae tim23-1 growth, BacTiter-Glo luminescence, 24 h; inhibition, % at 20 µM; 330,000 compounds, 1.3% hits; AID 463212, 2010;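 active = growth inhibition of the mutant yeast at or above 50%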;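 note: temperature-sensitive mutant grown at 25 °C; plate controls were DMSO-treated mutant yeast for no effect and medium wells lacking yeast for full effect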
# TIM10 inh – growth inhibitors of isogenic TIM10 control yeast, primary screen, counter-screen for tim10-1 yeast inhibitor project, luminescence, uHTS; AID 463195, 2010; inhibition, % at 10 µM; S. cerevisiae TIM10 strain growth, BacTiter-Glo luminescence, 24 h; 330,000 compounds, 1.4% hits;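 active = inhibition of 40% or more at the single tested concentration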;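 note: wild-type TIM10 isogenic control strain grown at permissive 25 °C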
# * marks the source's active call; other numbers are inactive results; ? = inconclusive; nt = no result shown. Shown are actives, neighbours in structure and some others; about 4.7% of the full set was active somewhere.
SMILES,tim10-1 inh,PfHsp90 set2,SKKanGAS inh,Calb FLC,tim23-1 inh,TIM10 inh
O=C(Nc1nc2cc3c(cc2s1)OCO3)c1ccco1,nt,33,11,-2,nt,nt
CCOC(=O)c1cnn(-c2nc(-c3ccccc3)cs2)c1C(F)(F)F,31,-62,71*,2,35,31
CCC(=O)N1CCN(c2ccnc3cc(Cl)ccc23)CC1,2,-7,15,2,2,14
CCOC(=O)/C(C#N)=C1/CCCCCN1C,0,-23,0,1,9,7
FC(F)Sc1ccc(NC(=S)NC(c2ccccc2)c2ccccc2)cc1,8,-21,126*,-10,1,12
CSc1ccc(/C=C/c2ccc3cccc(O)c3n2)cc1,4,60,100*,3,-2,-3
O=C(NC(=S)NC1CCCC1)c1ccccc1Br,17,3,18,-1,17,25
COc1ccc(S(=O)(=O)NCCSc2ccc(Cl)cc2)cc1OC,30,18,-4,1,34,22
Cc1c(Cl)cnn1CC(=O)NC1C(=O)N2C(C(=O)O)=C(CSc3nnnn3C)CSC12 (stereo unspecified),0,-3,120*,22,4,18
O=C(CN1c2ccccc2Sc2ccccc21)NNC(=O)Nc1ccc(Cl)c(Cl)c1,12,-18,57*,6,-3,13
COc1ccc(/C=C2\Sc3ccc(C(=O)N4CCCC4)cc3N(C)C2=O)cc1OC,20,-50,100*,0,16,-2
C=CCOc1ccc2c(OC)c3ccoc3nc2c1OC,11,66,-10,-5,36,16
Cc1ccc(C(NC(=O)NC(C)c2ccccc2)C(Cl)(Cl)Cl)cc1F (stereo unspecified),25,11,57*,-10,17,21
CCc1c(C)c(C#N)c2[nH]c3ccccc3n2c1=S,21,-13,60*,8,41,13
CCn1c(CN2CCCCCC2=O)nnc1SCc1cnc(-c2ccccc2)s1,26,nt,5,78*,6,21
O=C(CCC(=O)c1ccc(Cl)cc1)OCn1nnc2ccccc2c1=O,-16,-3,nt,nt,21,-18
Cc1[nH]c2ccccc2c1C(=O)/C=C/c1ccccc1Cl,-5,8,-15,3,19,31
CCN1CCCC1CNC(=O)c1ccc2c(c1)NC(=O)/C(=C\c1ccc(C)cc1)S2 (stereo unspecified),13,2,9,-4,20,-1
O=C1NN(c2ccccc2)C(=O)/C1=C/c1ccc(Sc2cccc3ccccc23)o1,28,23,50*,-1,25,28
COc1ccc(C(=O)NCC(=O)OCC(=O)N2N=C(c3ccc(Cl)cc3)CC2c2ccco2)cc1OC (stereo unspecified),22,-19,76*,-5,18,4
CCC(=O)NC(c1cccs1)c1ccc2cccnc2c1O (stereo unspecified),22,114*,41,101*,49,39
COc1cc(C#N)c(N=C(SCC#N)N2CCOCC2)cc1OC,10,2,3,-8,3,-4
Cc1cc(C(=O)N/N=C/c2cc(Br)cc([N+](=O)[O-])c2O)c2ccccc2n1,29,-3,106*,2,36,25
Cc1cc(C)c[n+](C2=C([O-])c3ccccc3C(=O)/C2=N\S(=O)(=O)c2cccs2)c1,10,-16,?,44,11,11
O=C(Nc1cccc(S(=O)(=O)N2CCOCC2)c1)C1COc2ccccc2O1 (stereo unspecified),23,-13,nt,nt,30,23
SMILES,tim10-1 inh,PfHsp90 set2,SKKanGAS inh,Calb FLC,tim23-1 inh,TIM10 inh
COC(=O)c1cccc(NC(=O)C(C)(C)C)c1,-10,11,4,-4,21,-4
COc1ccc(/C=C2\Sc3ccc(C(=O)NC4CC4)cc3N(C)C2=O)cc1OC,2,17,70*,2,16,18
O=C1C=CC(=Nc2ccc(F)cc2)O1,nt,119*,nt,nt,nt,nt
Oc1cccc2ccc(/C=C/c3ccccc3Br)nc12,18,98*,103*,?,28,-1
Cc1cc(C(=O)N/N=C/c2cc(N=Nc3ccccc3)ccc2O)n[nH]1,nt,-18,88*,-1,nt,nt
CN(Cc1ccccc1)S(=O)(=O)c1ccc(C(=O)Nc2nnc(C3CC3)o2)cc1,24,12,79*,85*,14,10
COC(=O)c1c(-c2c(Cl)cccc2Cl)noc1NC(=O)NN1CCCCC1,23,-12,2,7,31,22
Cc1ccc2nc(-c3ccc(NS(C)(=O)=O)cc3)cc(-c3ccccc3)c2c1,39,137*,26,32,35,29
O=C(COc1ccc2ccccc2c1)Nc1cccc(C(=O)Nc2ccccc2C(=O)O)c1,-14,25,55*,-4,16,6
COC(CNS(=O)(=O)c1ccc(S(=O)(=O)NC2CC2)cc1)OC,11,0,1,1,10,-12
Cc1ccc(OCC(=O)NNC(=S)NC(=O)C2CC2)c(C)c1,20,104*,nt,103*,21,-6
Cc1ccc(S(=O)(=O)NCCCNS(=O)(=O)c2ccccc2Br)cc1,-2,5,nt,nt,22,-19
Cc1ccc(OCCN(C)C(=O)C2CCC(=O)N(CCCN3CCOCC3)C2)cc1 (stereo unspecified),-3,-4,-3,-8,-6,-3
CCCCCCCCCCCCCC(=O)NO,nt,107*,nt,nt,nt,nt
COc1cc(OC)cc(C(=O)NNC(=O)c2ccc3c(c2)OCCO3)c1,-10,nt,nt,nt,3,7
Cc1cccc(OCc2ccccc2)n1,nt,-5,nt,nt,nt,nt
CCCC(=O)NC(c1ccc2c(c1)OCO2)c1cc(Cl)c2cccnc2c1O (stereo unspecified),34,99*,62*,9,43,-16
CCN1CCN(c2c(/C=C3\SC(=S)N(Cc4ccco4)C3=O)c(C)c(C#N)c(=O)n2C)CC1,0,4,-2,34,15,9
CCCCCCCCCCCCCCCC[N+](C)(C)Cc1ccc(F)cc1,nt,115*,nt,nt,nt,nt
COc1ccccc1NS(=O)(=O)c1ccc2ccccc2c1,9,0,-4,-10,22,-2
Cc1ccc(-n2nnnc2SCC(=O)NC(=O)Nc2ccc3c(c2)OCCO3)cc1,13,-19,50*,-25,0,6
COc1ccc(NC(=O)Cc2ccc(Cl)c(Cl)c2)cn1,-11,-26,-1,0,23,-6
CC(C)c1ccccc1NC(=O)CNCCOc1ccccc1F,14,-2,7,-7,33,19
